The panel holds about 83,000 compounds, 20% with a hit somewhere; the sample as a whole holds those more often.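 The test compound was applied at a single concentration to cells in 96-well plates for 48 hours, and percent growth was recorded.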 A number with no mark means an inactive call. Calls of active or inactive are those of the source. Rule for the calls: active = growth percent below 10; inactive = the rest.
What was measured:
Experiment in all cases: NCI-60 one-dose screen, 48 h (100 = growth as untreated, 0 = no growth, -100 = all killed)
Details in all cases: 10 µM unless noted
EKVX NSCLC = test system: EKVX NSCLC
SN12C renal = test system: SN12C renal
UO-31 renal = test system: UO-31 renal
ACHN renal = test system: ACHN renal
CAKI-1 renal = test system: CAKI-1 renal
CCRF-CEM leukemia = test system: CCRF-CEM leukemia
MOLT-4 leukemia = test system: MOLT-4 leukemia
SR leukemia = test system: SR leukemia
RPMI-8226 leukemia = test system: RPMI-8226 leukemia
OVCAR-8 ovarian = test system: OVCAR-8 ovarian
OVCAR-5 ovarian = test system: OVCAR-5 ovarian
OVCAR-4 ovarian = test system: OVCAR-4 ovarian
SK-OV-3 ovarian = test system: SK-OV-3 ovarian
IGROV1 ovarian = test system: IGROV1 ovarian
OVCAR-3 ovarian = test system: OVCAR-3 ovarian
HS 578T breast = test system: HS 578T breast
NCI/ADR-RES ovarian = test system: NCI/ADR-RES ovarian
T-47D breast = test system: T-47D breast
A498 renal = test system: A498 renal

Row | Compound | growth (EKVX NSCLC) [%] | growth (SN12C renal) | growth (UO-31 renal) | growth (ACHN renal) | growth (CAKI-1 renal) | growth (CCRF-CEM leukemia) | growth (MOLT-4 leukemia) | growth (SR leukemia) | growth (RPMI-8226 leukemia) | growth (OVCAR-8 ovarian) | growth (OVCAR-5 ovarian) | growth (OVCAR-4 ovarian) | growth (SK-OV-3 ovarian) [%] | growth (IGROV1 ovarian) | growth (OVCAR-3 ovarian) | growth (HS 578T breast) | growth (NCI/ADR-RES ovarian) | growth (T-47D breast) | growth (A498 renal)
1 | COc1cccc(OC)c1-c1nnn(C)c1C(=S)N1CCN(c2ccc([N+](=O)[O-])cc2Cl)CC1 | 83.6 | 93.6% | 58.7% | 92.2% | 78.9% | 91.7% | 78% | 87.1% | 77.5% | 95.4% | 91.6% | 91.9% | 110 | 78.1% | 112% | 95% | 93.6% | 101% | –
2 | COc1cc(OC)c(S(=O)(=O)NNC(=O)c2ccncc2)cc1C(=O)/C=C/c1ccc(C)cc1 | 85.7 | 95.8% | 77.5% | 98.1% | 72.4% | 8.66% (active) | 42.2% | 21.9% | 20.3% | 88.3% | 110% | 91.3% | 101 | 72.7% | 81% | 80.5% | 107% | 72.7% | –
3 | Clc1ccc2oc3c(NCCCN4CCOCC4)c4ccccc4nc3c2c1 | 37.9 | 19.6% | 24.2% | 13.4% | 12.8% | 27.6% | 4.08% (active) | 1.91% (active) | 11.4% | – | 30% | 36.9% | 57.8 | 16.9% | 64.5% | 37.8% | 29.2% | 51.7% | -2.14% (active)
4 | CN(C)CCCNc1c2ccc(Cl)cc2nc2c1oc1ccc(Cl)cc12 | 44.4 | -74.4% (active) | 45.2% | -96.8% (active) | -85% (active) | – | -4.89% (active) | -12.3% (active) | – | -78.6% (active) | -7.04% (active) | 0.544% (active) | 60.5 | -64.3% (active) | -52.6% (active) | 60.9% | 2.92% (active) | 84.4% | 37.9%
5 | CC(C)NC(=O)c1cc(-c2ccc(NC(=O)Nc3ccc(N4CCOCC4)c(C(F)(F)F)c3)cc2)nc2cccnc12 | 72.7 | 69% | 48.2% | 62.7% | 63.7% | 44.3% | 18.7% | 10.2% | 14.3% | 63.7% | – | 71.7% | 88.5 | 66.9% | – | 9.42% (active) | 78.4% | 64.2% | 25.6%
6 | COc1cc(OC)c(C2SCC(=O)N2Nc2ncnc3ccccc23)cc1OC (stereo not given) | 100 | 103% | 89.7% | 106% | 94% | 107% | 105% | 104% | – | 106% | 109% | 103% | 127 | 106% | 119% | 112% | 104% | 106% | 81.8%
7 | O=C(CSc1nccc(=O)[nH]1)Nc1ccc(-c2nc3ccccc3[nH]2)cc1 | 111 | 103% | 108% | 101% | 112% | 101% | 111% | 117% | 109% | – | 109% | 112% | 103 | 102% | 123% | 119% | 111% | 106% | 116%
8 | O=C1C2=C(C(=O)c3c(O)cccc31)C(c1ccco1)c1sc(=O)[nH]c1S2 (stereo not given) | 83.4 | -73.6% (active) | 25.1% | 39.6% | 70.4% | – | 0.849% (active) | 15.8% | 18.7% | 2.5% (active) | 11.7% | 24.3% | 115 | 28.1% | – | -10.4% (active) | 9.22% (active) | 23.6% | 17.1%
9 | OC1CCc2c(-c3ccc4ncnc(N5CCc6cc(F)c(Cl)cc65)c4c3)cncc21 (stereo not given) | 27.1 | 39.3% | 19% | 18.6% | 22.5% | 40.3% | 21.9% | 47.9% | 15.9% | – | 46.6% | 56.1% | 58.1 | -13.2% (active) | 37.6% | 27.8% | 51.1% | 7.03% (active) | -13.1% (active)
10 | CN(C)CCCOc1c2ccccc2nc2c1oc1ccc(Cl)cc12 | 12.4 | 12.4% | 4.84% (active) | 1.64% (active) | -6.35% (active) | 16.8% | -1.53% (active) | -26.7% (active) | – | 16.4% | 12.4% | 17.3% | 20.5 | -5.97% (active) | 22% | 25.7% | 3.58% (active) | 31.2% | -6.15% (active)
11 | O=C(CCN1C(=O)/C(=C/c2ccccc2)SC1=S)N1CCOCC1 | 82.3 | 81.7% | 72.9% | 67% | – | 49.1% | 89.4% | 65.4% | 67.7% | 99.6% | 94.8% | 101% | 98.5 | 88.5% | 110% | 100% | 98.8% | 65.7% | 90.5%
12 | Nc1nc(N)c2c(n1)NC(c1ccc(F)cc1)CC(c1ccc(Nc3nc(NCCO)nc(Nc4ccc(Cl)cc4)n3)cc1)=N2 (stereo not given) | 42.5 | 59.9% | 34.8% | 39.5% | 40.9% | -13.8% (active) | -17.5% (active) | -17.9% (active) | -37.6% (active) | 29% | 72% | 3.03% (active) | 84 | -25.9% (active) | 14.1% | 42.8% | 64.5% | 60% | –
13 | Cn1c(SCC(=O)Nc2ccc(-c3nc4ccc([N+](=O)[O-])cc4[nH]3)cc2)nc2ccccc2c1=O | 84.5 | 91.1% | 84.7% | 65.6% | 45.9% | – | 77.5% | 82.4% | 94.7% | 77.8% | 96% | 67.5% | 120 | 75.9% | – | 81.5% | 88.9% | 72.1% | –
14 | Cc1nc(-c2cc3ccccc3oc2=O)ccc1C(=O)/C=C/c1ccc(N2CCOCC2)cc1 | 86.6 | 83.8% | 83.9% | 70.9% | – | 72.4% | 66.1% | 26% | 93.4% | – | 101% | 72.4% | 88.7 | 82.6% | 87% | 59.7% | 67.3% | 80.2% | 75.2%
15 | Oc1c(Cl)cc(Cl)c2ccc(CN3CCCCC3)nc12 | 30.6 | 42.9% | 35.7% | 29.4% | – | 18.6% | 26.1% | 18.8% | – | 23% | 55.7% | 33.3% | 62.1 | 33.9% | 27.6% | 66.5% | 19.3% | 48.1% | 49.9%
16 | CCOC(=O)c1c(NC(=O)c2cccc(C(F)(F)F)c2)sc2cc(O)ccc12 | 84.8 | 89.4% | 60.1% | 93.4% | – | 63.5% | 81.6% | 101% | 73.9% | 105% | 98.4% | 104% | – | 75.7% | 98.6% | 88.1% | – | 64% | 77.1%
17 | O=C(N/N=C/c1ccc(Br)s1)c1[nH]c2ccc(Br)cc2c1-c1ccccc1 | 40.9 | 56.3% | 48.6% | 26.7% | 22.8% | 9.08% (active) | 14.2% | 10.1% | 5.48% (active) | 2.61% (active) | 52% | 71.1% | 40.6 | 18.1% | 9.72% (active) | 23.6% | 16.6% | 75.7% | –
18 | CN(C)c1ccc(/C=c2\sc3nc4ccccc4n3c2=O)cc1 | 87 | 99.2% | 92.2% | 98% | – | 13.8% | 103% | 99.7% | 104% | 106% | 102% | 107% | 124 | 77.2% | 124% | 101% | 107% | 83.8% | 85.1%

From PubChem BioAssay (NCI)
